From PubChem BioAssay
eIF4E 4G PPI – blocks eIF4E binding to eIF4G | TR-FRET eIF4E-eIF4GI(517-606) binding, 2 h | actives 0.37% (n = 220,000) | P63073+Q04637 | inhibition, % at 21.7 µM;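 active = inhibition above about 30%, limit read from the data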
eIF4H inh – inhibitors of RNA binding by human eIF4H; eIF4H fluorescence polarization binding assay; AID 2012; inhibition, % at 35 µM; actives 0.94% (n = 290,000); Q15056;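 note: calls also rest on retests at 20 µM and on dose response follow-up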
PERK inh – human PERK inhibition, primary cell-based screen | inhibition, % at 5.6 µM | CHO PERK-DD fusion, SEAP luminescence translation reporter | AID 1416 | actives 0.17% (n = 220,000);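 active = inhibition above the mean inhibition of all tested compounds plus 3 SD, set separately per screening campaign, cut at about 2.9% in these data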;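 note: PERK kinase domain activated by AP20187 dimerizer at 100 nM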
PABP FP inh – blocks human PABP binding to poly(A) RNA; fluorescence polarization; calls only at 35 µM; actives 1% (n = 290,000); AID 2014; P11940;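 note: calls also rest on retests at 20 µM and on dose response follow-up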
MLLE-PAM2 inh – inhibitors of microRNA-mediated deadenylation, human PABP1 MLLE binding; P11940; GST-MLLE / FITC-PAM2 fluorescence polarization; inhibition, % at 20 µM; actives 0.36% (n = 360,000); AID 588489; in the data active = inhibition above about 35%, passing the limit was not always enough
Large screens that a line does not name were inactive; [ ] = remark or other dose. Only some compounds are listed: those with a hit (about 1.6% of all), similar ones and a draw of the others. Unless noted, the rule behind the calls is not given here.

CCN(CC)C(=S)NC(=O)c1ccc(OC)c(Br)c1	none
COC(=O)c1ccc(Cn2cc(C(F)(F)F)cc([N+](=O)[O-])c2=O)cc1	none
O=C1CS/C(=N/N=C/c2ccccc2)N1c1ccc(O)cc1	none (no result: eIF4E 4G PPI, PERK inh)
O=C(O)CN1C(=O)/C(=C/c2ccc(SCc3ccccc3)o2)SC1=S	eIF4H inh 60, PABP FP inh active
COc1ccc2cc(C3OCCO3)c(Cl)nc2c1	none
CC1CCN(C(=S)c2ccc([N+](=O)[O-])cc2)CC1	MLLE-PAM2 inh 44
Cc1cc(OC(=O)c2cc([N+](=O)[O-])ccc2Cl)c([N+](=O)[O-])c(=O)[nH]1	none (no result: eIF4E 4G PPI, PERK inh)
CC(C)(C)C1=Nn2c(nnc2-c2ccccn2)SC1	eIF4E 4G PPI 51
O=C(O)CCCN1C(=O)/C(=C\c2ccco2)SC1=S	eIF4H inh 100, PABP FP inh active
COc1ccc(-c2ccc([C@H]3[C@@H]4C=CCC[C@@]4(C)C(=O)N3Cc3ccccc3)c(F)c2)cc1	none (no result: PERK inh)
OC[C@H]1O[C@H](OC[C@H]2O[C@H](OC[C@H]3O[C@H](O[C@]4(CO)O[C@H](CO)[C@@H](O)[C@@H]4O)[C@H](O)[C@@H](O)[C@@H]3O)[C@H](O)[C@@H](O)[C@H]2O)[C@H](O)[C@@H](O)[C@H]1O	none (no result: eIF4E 4G PPI, eIF4H inh, PERK inh, PABP FP inh)
COc1ccc(-c2csc(NC(=O)CSc3n[nH]c(N)n3)n2)cc1	MLLE-PAM2 inh 36.9
COc1cccc(CNC(=O)C2CCN(S(=O)(=O)c3ccccc3)CC2)c1	none
C=CCn1c(SCC(=O)NC(=O)NCc2ccco2)nc2sc(CC)cc2c1=O	eIF4H inh 84, PABP FP inh active
CCCCCCCCCCCCCCCCn1cc[n+](C)c1	eIF4E 4G PPI 43
CC(C)(C)c1cc(C(=O)NNc2cc(C(F)(F)F)ccc2Cl)n(Cc2ccccc2)n1	eIF4H inh 52.4
Oc1ccc(/C=N/N=C(c2ccccc2)c2ccccc2)c(O)c1O	eIF4E 4G PPI 33.4[fluorescence artefact?], eIF4H inh 84.7, PABP FP inh active
COC(=O)CCCC1=CC2=CC(=O)C(C)(OC(=O)c3cccs3)C(=O)C2=CN1C1CC1 (centres undefined)	eIF4H inh 87, PABP FP inh active (no result: PERK inh)
Cc1nn(-c2cccc(Cl)c2)c2nc(-c3ccco3)cc(C(=O)O)c12	eIF4H inh 79.6, PABP FP inh active
Cc1ccc(-c2nc3cc(C)c(Br)c(C)n3c2CC(C)(C)C)cc1	none (no result: eIF4E 4G PPI, eIF4H inh, PERK inh, PABP FP inh)
COc1ccc(N2CCN(CCCNC(=O)C(=O)c3c(C)n(C)c4ccccc34)CC2)cc1	none (no result: eIF4E 4G PPI, PERK inh)
C#Cc1ccc(C(=O)NCc2ccc(N3CCCC3=O)cc2)cc1	PABP FP inh active
O=C(O)c1cc(-c2ccco2)nc2ccccc12	eIF4H inh 82.2, PABP FP inh active, MLLE-PAM2 inh 53.5
Cc1ccc(-c2nc3s/c(=C\c4ccco4)c(=O)n3n2)cc1	eIF4H inh 82.0, PABP FP inh active
CCOC(=O)c1nc2sc3c(c2c(=O)[nH]1)CCC(C)C3 (centres undefined)	none
CCc1cc2cc(C)cc(C)c2[nH]c1=S	none
COc1ccc(C(=O)NNC(=S)NC(=O)c2cccs2)cc1	none (no result: eIF4E 4G PPI, PERK inh)
CC(=O)Nc1ccc(-c2csc(NC(=O)C3CC(=O)N(c4ccc5c(c4)OCCO5)C3)n2)cc1 (centres undefined)	eIF4H inh 60, PABP FP inh active
O=C(NC(=S)NC1CCSC1=O)c1ccc([N+](=O)[O-])cc1 (centres undefined)	MLLE-PAM2 inh 48 (no result: eIF4E 4G PPI, PERK inh)
Cc1ccc2c(c1)NC(c1cccs1)C1=C(CC(C)(C)CC1=O)N2 (centres undefined)	eIF4H inh 86, PABP FP inh active
N=C(N)SCP(=O)(c1ccccc1)c1ccccc1	MLLE-PAM2 inh 38
Cc1csc2c(=O)sc(NC(=O)c3ccc(F)cc3Cl)nc12	none
CC(C)(C)[C@H]1COC(=O)[C@H](Cc2ccc(F)cc2)CC/C=C/C[C@@H](CC(=O)N[C@H](CO)Cc2ccccc2)C(=O)N1	none (no result: eIF4E 4G PPI, eIF4H inh, PERK inh, PABP FP inh)
Cc1cccc(N2C(=S)NC3c4cc(Cl)ccc4OC2(C)C3C(=O)N(C)C)c1 (centres undefined)	none
O=C1NC(=O)C(CC(=O)N(Cc2ccco2)C2(C(=O)NC3CCCC3)CCCCC2)N1 (centres undefined)	none
Oc1ccc(/C=N/Nc2ccnc3cc(Cl)ccc23)c(O)c1O	eIF4H inh 67 (no result: eIF4E 4G PPI, PERK inh)
Cc1cc(C)n2nc3nc(N4CCCCC4)nc(-c4ccco4)c3c2n1	eIF4H inh 72, PABP FP inh active (no result: PERK inh)
Cc1oc2c(cc(NS(=O)(=O)c3ccc(C(C)C)cc3)c3ccccc32)c1C(=O)O	eIF4H inh 66, PABP FP inh active (no result: eIF4E 4G PPI, PERK inh)
CN(C)S(=O)(=O)n1cnc([C@@H]2[C@H]3C(=O)OC[C@@H]3C[C@@]23N=CN(Cc2ccccc2)C3=O)c1	none (no result: eIF4E 4G PPI, eIF4H inh, PERK inh, PABP FP inh)
Cc1nc(-n2[nH]c3c(c2=O)CCCC3)[nH]c(=O)c1Cc1ccccc1	eIF4H inh inconclusive, PABP FP inh active
O=C(O)c1ccc(O)c(O)c1	none
COC(=O)C(CC(=O)c1ccc(Br)cc1)n1cccn1 (centres undefined)	none (no result: eIF4E 4G PPI, PERK inh)
CCOC(=O)C1(CCOC)CCN(C(C)CCc2ccc(OC)cc2)CC1 (centres undefined)	none
Clc1ccc(Cl)c(-c2nn3c(COc4ccccc4)nnc3s2)c1	eIF4E 4G PPI 33.6[fluorescence artefact?]
